These results are taken from PubChem BioAssay (EPA / NIEHS).

A short description of assay [1]: BSK_hDFCGF_SRB: Viability Assessment in the BioMAP Diversity Plus: hDFCGF Assay (AID 2283061).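 Further: cells exposed to compound for 24 h before the read.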 The note with it: primary human foreskin fibroblasts. In short, it runs like this: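 Primary human foreskin fibroblasts; 24 h post-dose; fixed 10% TCA, stained 0.1% SRB, A560 read; total protein as overt cytotoxicity measure; curves fit bidirectionally vs DMSO control.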

Read-out in assay [2]: TIMP metallopeptidase inhibitor 1 (TIMP1), TIMP1 (gene 7076)
Briefly: BSK_hDFCGF_TIMP1: BioMAP Diversity Plus: hDFCGF Assay for TIMP metallopeptidase inhibitor 1 (TIMP1) Biomarker Activity (AID 2283062). The note with it: primary human foreskin fibroblasts; actives raise or lower the signal. Summed up: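 ELISA readout of TIMP-1 from human dermal foreskin fibroblast cultures 24 h post-dosing. Curves were fitted in both directions against DMSO baseline, with SRB total-protein staining in parallel cultures as a cytotoxicity check.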

Read-out in assay [3]: Monokine induced gamma interferon (MIG), CXCL9 (gene 4283)
Kind of assay: BSK_hDFCGF_MIG: BioMAP Diversity Plus: hDFCGF Assay for Monokine induced gamma interferon (MIG) Biomarker Activity (AID 2283063). The note with it: primary human foreskin fibroblasts; actives raise or lower the signal. Summed up: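 Fibroblasts (human foreskin, primary) dosed, 24 h, MIG by ELISA; fit bidirectional vs DMSO.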

Read-out in assay [4]: Matrix Metallopeptidase 1 (MMP1), MMP1 (gene 4312)
Kind of assay: BSK_hDFCGF_MMP1: BioMAP Diversity Plus: hDFCGF Assay for Matrix Metallopeptidase 1 (MMP1) Biomarker Activity (AID 2283064). As to conditions: primary human foreskin fibroblasts; actives raise or lower the signal. In short, it runs like this:
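ELISA read-out of MMP1 from human foreskin fibroblasts (primary skin cells), 24 h post-dose. Gain or loss of signal was fitted bidirectionally versus DMSO negative control; cytotoxicity was checked by SRB in parallel cultures.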

Read-out in assay [5]: Vascular cell adhesion molecule 1 (VCAM1), VCAM1 (gene 7412)
Briefly: BSK_hDFCGF_VCAM1: BioMAP Diversity Plus: hDFCGF Assay for Vascular cell adhesion molecule 1 (VCAM1) Biomarker Activity (AID 2283065).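 On AC50: VCAM-1 protein level quantified by ELISA after 24 h chemical exposure.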 The note with it: primary human foreskin fibroblasts; actives raise or lower the signal. In short, it runs like this:
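ELISA read-out of VCAM-1 on human skin fibroblasts, 24 h post-dose; gain or loss of signal fitted bidirectionally against DMSO baseline.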

Read-out in assay [6]: Plasminogen activator inhibitor-1 (PAI1), SERPINE1 (gene 5054)
Briefly: BSK_hDFCGF_PAI1: BioMAP Diversity Plus: hDFCGF Assay for Plasminogen activator inhibitor-1 (PAI1) Biomarker Activity (AID 2283066). As to conditions: primary human foreskin fibroblasts; actives raise or lower the signal. In short, it runs like this:
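Human skin fibroblast cultures receive chemical for 24 h before PAI-1 is measured by ELISA; signal changes are fitted bidirectionally against DMSO-treated wells.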

Read-out in assay [7]: Intercellular Adhesion Molecule 1 (ICAM1), ICAM1 (gene 3383)
Kind of assay: BSK_KF3CT_ICAM1: BioMAP Diversity Plus: KF3CT Assay for Intercellular Adhesion Molecule 1 (ICAM1) Biomarker Activity (AID 2283067). The note with it: primary human keratinocytes with fibroblasts; actives raise or lower the signal. Summed up:
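ELISA readout of ICAM-1; KF3CT human skin co-culture (keratinocytes + foreskin fibroblasts), 24 h post-dose; gain/loss fit vs DMSO baseline.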

Read-out in assay [8]: Interferon-gamma inducible Protein 10 (IP10), CXCL10 (gene 3627)
Kind of assay: BSK_KF3CT_IP10: BioMAP Diversity Plus: KF3CT Assay for Interferon-gamma inducible Protein 10 (IP10) Biomarker Activity (AID 2283068). The note with it: primary human keratinocytes with fibroblasts; actives raise or lower the signal. In short, it runs like this:
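KF3CT co-culture (keratinocytes + foreskin fibroblasts), 24 h compound, IP-10 by ELISA; bidirectional fit vs DMSO baseline.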

The nature of assay [9]: BSK_KF3CT_SRB: Viability Assessment in the BioMAP Diversity Plus: KF3CT Assay (AID 2283069).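 Further: total protein by sulforhodamine B staining as a cytotoxicity measure; read 24 h after compound addition.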 The note with it: primary human keratinocytes with fibroblasts. Summed up:
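SRB read-out at 560 nm (0.1% stain, TCA-fixed cells) gauges overt cytotoxicity in a human skin keratinocyte–fibroblast co-culture 24 h post-dosing. Signal change was fitted bidirectionally relative to DMSO control.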

Read-out in assay [10]: Interleukin-1 alpha (IL1a), IL1A (gene 3552)
Briefly: BSK_KF3CT_IL1a: BioMAP Diversity Plus: KF3CT Assay for Interleukin-1 alpha (IL1a) Biomarker Activity (AID 2283070). As to conditions: primary human keratinocytes with fibroblasts; actives raise or lower the signal. Summed up: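 Primary skin co-culture (keratinocytes, foreskin fibroblasts), 24 h exposure; ELISA for IL-1a; bidirectional curve fit vs DMSO.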

Where “and” joins values, the source holds several entries; their conditions need not be identical. Equal values may be shown once. Calls of active or inactive are those of the source. How the source made its calls: active means hit-call score of the fitted dose curve at least 0.9, where 1 is the maximum; inactive means score below 0.9.

On to `CC(C)C(=O)OCC(C)(C)C(OC(=O)C(C)C)C(C)C` (stereo not given), for which the result in assay [1], in assay [2], in [3], in [4], in assay [5] and in [6] was inactive. The result in assay [7], in assay [8], in [9] and in assay [10] was inactive.

Regarding `Cc1cc(O)ccc1Cl`, the outcome in assay [1], in assay [2], in assay [3], in assay [4], in assay [5] and in [6] was inactive. The outcome in [7], in assay [8], in assay [9] and in assay [10] was inactive.

On to `Cc1ccccc1CO[C@@H]1C[C@@]2(C(C)C)CC[C@]1(C)O2`, for which the outcome in assay [1], in assay [2], in assay [3], in [4], in assay [5] and in [6] was inactive. In addition, the outcome in [7], in [8], in [9] and in [10] was inactive.

Turning to `CCOCCOC(C)=O`, the outcome in assay [1], in [2], in assay [3], in assay [4], in [5] and in assay [6] was inactive. Besides, the outcome in assay [7], in assay [8], in assay [9] and in assay [10] was inactive.

Consider `Cc1cccc(C)c1N`, for which the result in assay [1], in assay [2], in [3], in [4], in assay [5] and in assay [6] was inactive. Also, the result in assay [7], in assay [8], in assay [9] and in [10] was inactive.

Broadly, the AC50 is the midpoint of the concentration-response curve, whichever way the signal moves. With `CCC(C)c1cc([N+](=O)[O-])cc([N+](=O)[O-])c1O` (stereo not given), the AC50 in assay [1] was 7.45 µM (active); in assay [6], 12 µM (active); in assay [8], 3.97 µM (active). The result in assay [2], in [3], in assay [4], in [5], in assay [7] and in [9] was inactive. For the same compound, the outcome in assay [10] was inactive.

For `CCCCCCCCCC[N+](C)(C)CCCCCCCCCC`, the AC50 in assay [1] was 1.81 µM (active); in assay [2] it was 2 µM (active); in [3] it was 2.95 µM (active); in [4] it was 1.97 µM (active); in [5], 3.39 µM (active); in assay [6], 1.58 µM (active). Also, the AC50 in assay [7] is 10.7 µM (active); in [8], 6.12 µM (active); in [9], 5.41 µM (active); in assay [10] it was 6.82 µM (active).

With `C1CC2OC2CC1C1CO1` (stereo not given), the result in assay [1], in assay [2], in assay [3], in assay [4], in assay [5] and in [6] was inactive. Moreover, the outcome in assay [7], in assay [8], in assay [9] and in assay [10] was inactive.

Take `CC(C)(c1ccccc1)c1ccc(O)cc1`: the AC50 in [1] was 33.8 µM (active); in [2], 32 µM (active); in [3], 39 µM (active); in assay [4], 32.8 µM (active); in assay [5], 34.7 µM (active); in assay [6], 32.2 µM (active). The AC50 is 36.9 µM (active) in assay [7], 35.9 µM (active) in assay [8], 33.1 µM (active) in [9] and 31.2 µM (active) in [10].

For `Cc1cc(-c2ccc(N)c(C)c2)ccc1N`, the result in assay [1], in [2], in assay [3], in assay [4], in assay [5] and in [6] was inactive. For the same compound, the outcome in assay [7], in assay [8], in assay [9] and in assay [10] was inactive.

Take `O=C(NC(=O)c1cc(F)c(F)cc1Cl)Nc1cc(F)ccc1N1CCC(C(=O)O)CC1`: the result in assay [1], in assay [2], in assay [3], in assay [4], in assay [5] and in assay [6] was inactive. The result in assay [7], in assay [8], in [9] and in [10] was inactive.

As for `C=CC(=O)NCNC(=O)C=C`, the outcome in assay [1], in assay [2], in [3], in assay [4], in assay [5] and in assay [6] was inactive. The outcome in assay [7], in assay [8], in [9] and in assay [10] was inactive.

Regarding `NS(=O)(=O)C(F)(F)C(F)(F)C(F)(F)C(F)(F)C(F)(F)C(F)(F)C(F)(F)C(F)(F)F`, the AC50 in [1] is 26.9 µM (active) and 55 µM (active) and 47.2 µM (active); in assay [2], 34.4 µM (active) and 53.2 µM (active) and 54.7 µM (active); in assay [3], 29.4 µM (active) and 9.34 µM (active) and 11 µM (active); in [4], 30.7 µM (active) and 15.3 µM (active) and 17.5 µM (active); in assay [5], 17.3 µM (active) and 9.88 µM (active) and 7.69 µM (active); in assay [6], 27.7 µM (active) and 15.4 µM (active) and 21.1 µM (active). The AC50 in assay [7] is 32 µM (active) and 43.5 µM (active) and 54 µM (active); in assay [8] it was 13 µM (active) and 32.4 µM (active) and 37.3 µM (active); in assay [9] it was 30.1 µM (active) and 45.6 µM (active) and 21.4 µM (active); in [10], 29.4 µM (active) and 43.8 µM (active) and 44.6 µM (active).

Take `Cc1cc2c3c(c1)C(c1ccccc1)=N[C@@H](NC(=O)c1ccncc1)C(=O)N3CC2`: the result in assay [1], in [2], in assay [3], in [5], in assay [7] and in assay [8] was inactive. The result in [9] and in assay [10] was inactive. Besides, the AC50 in [4] was 14 µM (active); in [6], 5.53 µM (active).

For `Cc1cccc([N+](=O)[O-])c1`, the outcome in assay [1], in assay [2], in [3], in assay [4], in [5] and in assay [6] was inactive. Further, the result in assay [7], in assay [8], in assay [9] and in [10] was inactive.

Turning to `CCCN(CCC)N=O`, the result in assay [1], in assay [2], in assay [3], in assay [4], in assay [5] and in [6] was inactive. In addition, the result in assay [7], in [8], in [9] and in [10] was inactive.
